# VACV mCherry inh – inhibitors of vaccinia virus infection (mCherry reporter signal) | Potency, µM (titrated, usually from 36.5 µM), inactives show at the top dose activity change, negative = inhibition, actives largely listed as inhibitors | Vaccinia virus mCherry reporter infection, fluorescence | 0.63% of 310,000 active; calls by dose curve; tested in A549 cells; also: nearly all actives have a fitted effect of over 35% in size
# HCV inh – HCV inhibition; Huh7.5.1 HCVcc-Cre infection, luciferase reporter, 44 h; Potency, µM (series often up to 41.8 µM), for inactives: at the top dose activity change, negative = inhibition, actives largely listed as inhibitors; 3.4% of 340,000 active; active = well fitted inhibition curve with a large enough effect; inconclusive = small, poorly fitted or top-dose-only effect, or another doubt; inactive = no such curve, though single readings can be large or run the other way
#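 Cells (1,000/well) were plated 4 h before compound, then infected with HCVcc-Cre virus (~0.5 moi). After 44 h further culture, infection was read as luciferase luminescence following a 15 min substrate incubation at room temperature.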
# VACV Venus inh – vaccinia inhibition (Venus reporter); Vaccinia virus Venus reporter expression, fluorescence; Potency, µM (highest dose often 36.5 µM), for inactives: at the top dose activity change, negative = inhibition, most hits filed as inhibitors; 0.46% of 330,000 active; calls by dose curve; tested in A549 cells; also: nearly all actives have a fitted effect of over 30% in size
# Lassa entry inh – blocks Lassa virus binding to or entry into cells; Lassa virus pseudotype entry inhibition, cell reporter; Potency, µM (highest dose often 37.9 µM), for inactives: at the highest dose activity change, negative = inhibition, usual class: inhibitors; 1.2% of 300,000 active; calls by dose curve; tested in HEK293 cells; also: nearly all actives have a fitted effect of over 50% in size
# Marburg entry inh – Marburg virus entry inhibition | Potency, µM (titrated, usually from 37.8 µM), for the others: at the top dose activity change, negative = inhibition, hits mostly inhibitors | Marburg virus pseudotyped entry inhibition, cell reporter | AID 540276 | 1.8% of 300,000 active; calls by dose curve; tested in HEK293 cells
# Numbers without * were called inactive; i = inactive; u = inconclusive; x = not tested or not shown; [ ] = dose if it differs, or a comment. Compounds with a hit are over-represented: about 4.6% of the library has one in this group of screens. % is scaled to controls: 0 for no effect and ±100 for the full control effect; potency is read from the fitted curve at half-maximal effect.
SMILES,VACV mCherry inh,HCV inh,VACV Venus inh,Lassa entry inh,Marburg entry inh
O=C(CN1CCN(c2ccccc2)CC1)N1N=CCC1c1ccccc1 (stereo not drawn),x,u,-11.1%,5.3%,-1.7%
COc1cccc(OCC(O)CN2CCC(CN3C(=O)c4cccc5cccc(c45)C3=O)CC2)c1 (stereo not drawn),-22.8%,u,-23.5%,u,u
Cc1cc(N2CCOCC2)n2nc(C)c(-c3ccccc3)c2n1,x,11.2µM*,u,-14.1%,-1.1%
CN(C)C(=O)CCc1ccc2c3c([nH]c2c1)[C@]1(C)[C@@H](C(=O)N2CCCCC2)C[C@H](CC(=O)NCc2cccc(C(F)(F)F)c2)C(=O)N1CC3,-29.0%,u,-24.9%,x,x
CCc1ccc2c(c1)NC(c1ccc(F)cc1)=NC(c1ccncc1)=N2,-14.0%,x,-7.2%,4.5%[46.1 µM],3.1%[46.1 µM]
CSc1cccc(NC(=O)c2ccc(CN3CCc4ccccc4C3)cc2)c1,-19.0%,8.91µM*,u,u,u
Cc1oc2ccc(O)c(CN3CCN(C)CC3)c2c1C(=O)Nc1ccccc1,-5.5%,x,-0.7%,19.5%[46.1 µM],0.8%[46.1 µM]
CC(=O)Nc1ccc(S(=O)(=O)N2CCN(S(=O)(=O)c3ccccc3)CC2)cc1,x,19.9%,x,x,x
O=C1Nc2ccccc2[C@@]12O[C@H](COc1ccccc1)CC1=C2CCC1,x,x,x,x,9.8%[14.2 µM]
CCOC(=O)C1(CCOc2ccccc2)CCN(Cc2ccc(O)c(OCC)c2)CC1,u,u,-12.2%,u,11.2µM*
COc1cc(OC)c(OC)cc1/C=C/c1nccc2ccccc12,-21.0%,x,-21.0%,x,x
Cc1ccc(NC(=O)CSc2ncnc3ccccc23)cc1S(=O)(=O)N1CCCCCC1,u,u,u,-0.3%,u
C/C(=N\NC(=S)NCCc1ccccc1)c1ccc(Cl)cc1,-14.9%,u,-3.6%,u,-15.4%
CCOC(=O)C1(Cc2cccc(OC)c2)CCN(Cc2cccc(OCC)c2O)CC1,-26.3%,u,-11.5%,-24.3%[46.1 µM],7.08µM*
CCCS(=O)(=O)N1CCN(Cc2ccc(OCc3ccccc3)c(OC)c2)CC1,-24.4%,10µM*,-20.1%,-8.1%,-29.3%
COc1ccccc1-c1sc2cc3c(cc2c1-c1ccc(OCCN2CCCCC2)cc1)OCO3,28.2µM*,u,11.2µM*,x,x
CCC1CN(CC(=O)NC(C)c2c(C)nn(C)c2C)Cc2cc(OC)ccc2O1 (stereo not drawn),-7.4%,x,3.1%,x,x
O=C(COC(=O)COc1ccccc1)Nc1ncc([N+](=O)[O-])s1,-12.6%,17.0%,0.4%,5.8%,u
NC(=O)NC1CCCc2c1[nH]c1ccc(Cl)cc21 (stereo not drawn),i,6.31µM*,-3.4%,x,3.6%
Fc1cccc(F)c1/C=C/c1ccc2ccccc2n1,-12.8%,-7.7%,-12.1%,u,u
Cc1c(C(=O)NCCc2ccccc2)oc2ccc(S(=O)(=O)N3CCC4(CC3)OCCO4)cc12,-10.7%,11.2µM*,-13.1%,23.1µM*,u
COc1cc2sc3cc(NCc4ccc(C)o4)ccc3c(=O)c2cc1OC,u,3.55µM*,-15.6%,x,x
COc1ccc(CNc2nc(-c3ccccc3)nc3ccccc23)cc1OC,i,-25.3%,-17.5%,-0.2%[46.1 µM],u
NC(Cc1ccc(F)cc1)c1csc(Nc2ncccn2)n1 (stereo not drawn),7.08µM*,x,7.94µM*,x,x
CCOC(=O)CNC(=S)N(Cc1cccs1)C1CCCC1,-13.7%,11.1%,5.7%,2.4%,u
SMILES,VACV mCherry inh,HCV inh,VACV Venus inh,Lassa entry inh,Marburg entry inh
O=C(COc1ccc(Cl)cc1)Nc1ncc([N+](=O)[O-])s1,11.2µM*,u,10µM*,u,u
CC1=CN2C(=N)/C(=C/c3ccc(C)o3)C(=O)N=C2S1,-12.3%,33.9%,-12.1%,1.26µM*,9.5%
Cc1ccc(N2CC(c3nnc(NC(=O)c4ccco4)s3)CC2=O)cc1Cl (stereo not drawn),0.5%,x,1.9%,3.0%[46.1 µM],2.6%[46.1 µM]
O=C(C1CCN(S(=O)(=O)c2cccc3nonc23)CC1)N1CCN(c2ccc(F)cc2)CC1,-7.7%,x,-3.4%,-19.1%[46.1 µM],-12.8%[46.1 µM]
CCOC(=O)Cc1ccc(NC(=O)NCc2cccn2Cc2ccccc2)cc1,-5.8%,x,-12.7%,-3.0%[46.1 µM],x
O=C1NC2c3c(I)sc(I)c3C(=O)C2O1 (stereo not drawn),10µM*,u,u,12.6µM*,u
COc1cc(C2C(C#N)=C(N)Oc3c2ccc2ccccc32)ccc1OCC(=O)Nc1ccc(C)cc1 (stereo not drawn),u,2µM*,-22.9%,u,u
CCC1CN(CCC(=O)N2CCCN(C(=O)c3ccco3)CC2)Cc2cc(OC)ccc2O1 (stereo not drawn),-14.3%,x,1.3%,x,x
COC(=O)N/N=C/c1ccccc1OCc1ccccc1,-16.4%,-1.0%,-16.5%,5.2%,5.7%
Cc1[nH]c(=O)c(C(=O)/C=C/c2ccccc2F)c2c1CCCC2,x,2.51µM*,x,10.3µM*,11.6µM*
CCOc1ccccc1N1CCN(Cc2cccc(OC)c2O)CC1,x,u,x,-6.4%,u
Cc1nc(SCc2ccc(Cl)cc2)ncc1C(=O)O,4.1%,12.6%,0.4%,-13.8%,20.3%[46.1 µM]
COCCCN1CCN(C2Cc3ccccc3Sc3ccc(Cl)cc32)CC1 (stereo not drawn),u,-15.1%,u,u,u
CN1CCN(c2ccccc2NC(=O)c2ccc(-c3cccc(Cl)c3)o2)CC1,u,u,u,-23.7%,12.6µM*
CC(=O)CC1OC(=O)C(Br)=C1NCc1ccccc1 (stereo not drawn),i,u,-8.2%,u,18.3µM*
Cc1ccc(NC(=O)NNS(=O)(=O)c2ccc(Br)cc2)cc1,x,13.7%,-9.1%,0.0%,u
CC1CCN(CCCOc2ccc(Br)cc2Cl)CC1,-0.5%,-21.4%,0.6%,u,u
COCCNC(=S)N(CCc1c(C)[nH]c2ccc(Cl)cc12)Cc1cccs1,u,7.08µM*,u,u,u
COc1ccc(Nc2cc(Nc3cc(OC)c(OC)c(OC)c3)ncn2)cc1,-26.0%,u,-10.5%,-11.0%,15.8µM*
CC(C)(C)c1ccc(-c2csc(NNC3=NCCCCC3)n2)cc1,x,25.1µM*,x,u,u
Cc1cccc(-n2c(=O)c3c(c4cc(C)ccc4n3C)n(Cc3ccccc3F)c2=O)c1,-8.8%,x,-1.9%,4.5%[46.1 µM],x
CCCCC(=O)Oc1ccc2oc(-c3ccc(OC)cc3)cc(=O)c2c1,u,x,-16.5%,-13.2%[46.1 µM],u
COc1ccc(/C(O)=C2\C(=O)C(=O)N(CCN(C)C)[C@H]2c2cccc(OC)c2OC)cc1,x,x,x,x,-16.1%
CCOC(=O)Cc1ccc(NC(=O)c2ccc(C(C)(C)C)cc2)cc1,u,7.08µM*,u,12.6µM*,12.6µM*
